We go through 99 compounds from PubChem BioAssay AID648 (SRMLSC, 2007).

The whole screen tested about 86,000 compounds, of which about 920 (1.1%) were called active.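 The calls were made as follows: active = viability at or below 30%; inactive = viability above 30%.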 The entries come from a sample that favours actives as a whole.

A short description of this assay: inhibitors of HUVEC proliferation, primary screen, cell-based, 384-well (AID 648).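 Also: 100% = median luminescence of DMSO-only cell control wells on each plate.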 The following applies: CellTiter-Glo luminescence, 72 h, stronger effect = lower value, screened at 10 µM (by protocol). On the technique in general: Cellular ATP, detected with luciferase, serves as a proxy for viable cell number.
In general, viability refers to a read-out of living cells in per cent, often relative to untreated cells. `COc1cccc(NC(=O)Cc2ccc(C)cc2)c1`: the viability was 95.9% (inactive).

Regarding `Cc1ccc(C(=O)NCC2CCCO2)o1` (centres undefined), the viability was 106% (inactive).

As for `CC(C)(C)C(=O)Cn1c(NCCO)nc2ccccc21`, the viability was 95.1% (inactive).

Regarding `CC(C)CCNc1nc(N2CCCC2)c2c(c1C#N)CCN(C)C2`, the viability is 2.55% (active).

As to `Cc1cc(N2CCN(S(=O)(=O)c3ccc(C)c(C)c3)CC2)c2ccccc2n1`, the viability was 81.6% (inactive).

Take `Cc1[nH][nH]c(=O)c1C(c1ccc(-c2ccc(Cl)cc2)o1)c1c(C)[nH][nH]c1=O`: the viability was 24% (active).

Take `Cc1noc(/C=C/c2ccco2)c1S(=O)(=O)N1CCC(C(=O)N2CCc3ccccc32)CC1`: the viability was 93.3% (inactive).

For the compound `Cc1nc2ccccc2c(=O)n1CCCn1ccnc1`, the viability was 92.5% (inactive).

As for `CCCCCCc1cc2cc(-c3nnc(-c4cccc(OC)c4)o3)c(=O)oc2cc1O`, the viability was 31.1% (inactive).

`CCc1c(-c2ccccc2)nc(N)c(C#N)c1-c1cccs1`: the viability was 102% (inactive).

Regarding `CC(C)CC[n+]1ccn(C2=C([O-])c3ccccc3C(=O)/C2=N\S(=O)(=O)c2ccccc2)c1`, the viability was 20.6% (active).

Regarding `CN(C)CCNC(CC(=O)Nc1ccc(Cl)c(Cl)c1)C(=O)O` (centres undefined), the viability is 93.2% (inactive).

As to `Fc1ccccc1/C=C1\CCCC2=C1Nc1ncnn1C2c1ccccc1F` (centres undefined), the viability was 13% (active).

As to `COc1ccc(-c2nnc(SCc3cccnc3)o2)cc1`, the viability was 104% (inactive).

As for `Cc1ccc(S(=O)(=O)/N=C(\CN2CCOCC2)N2CCOCC2)cc1`, the viability was 89.5% (inactive).

On to `Cc1cc(C)cc(NC(=O)c2cccc(NC(=O)C3C4CC5OC(=O)C3C5C4)c2)c1` (centres undefined), for which the viability was 92.7% (inactive).

As to `O=C(NCC1CCCO1)c1ccc2ccccc2n1` (centres undefined), the viability is 89.6% (inactive).

As for `CCNC(=O)NC(=O)C(C)OC(=O)c1cc(S(=O)(=O)N2CCCCCC2)ccc1OC` (centres undefined), the viability is 79.6% (inactive).

`COc1ccc(-c2cc(C(F)(F)F)nc(NCc3cccnc3)n2)cc1`: the viability is 88.9% (inactive).

As for `c1ccc(-c2nc(NCc3ccco3)c3ccccc3n2)cc1`, the viability is 85.5% (inactive).

With `O=S(=O)(NC1CCCCC1)c1ccc(F)c2ccccc12`, the viability was 81.9% (inactive).

As for `CN=C1SC(CC(=O)Nc2ccc(C(=O)O)cc2)C(=O)N1C` (centres undefined), the viability was 88% (inactive).

Consider `O=C(O)CSCC(=O)Nc1cccc(C(F)(F)F)c1`, for which the viability is 89.5% (inactive).

For `O=C(Nc1ccccc1)c1ccc2c(c1)OCO2`, the viability was 94% (inactive).

Consider `CC(C)Cn1c(N)c(C(=O)NCc2cccs2)c2nc3ccccc3nc21`, for which the viability was 3.01% (active).

With `COc1cccc(-c2nnc(NC(=O)c3ccc(S(=O)(=O)N(CC(C)C)CC(C)C)cc3)o2)c1`, the viability is 23.6% (active).

Regarding `Cc1ccc(CN(C(=O)c2sc3ccccc3c2Cl)C2CCS(=O)(=O)C2)cc1` (centres undefined), the viability was 80.5% (inactive).

Turning to `CCN(c1ccccc1)S(=O)(=O)c1ccc(C(=O)Nc2nccs2)cc1`, the viability was 104% (inactive).

On to `CC(C)NS(=O)(=O)c1ccc(NC(=O)C2CCCCC2)cc1`, for which the viability is 106% (inactive).

On to `CC(C)NC(=O)C(=O)NCCN1CCN(S(=O)(=O)c2ccc(Cl)cc2)CC1`, for which the viability is 114% (inactive).

As to `c1ccc(-n2nc3ccccc3n2)cc1`, the viability is 94.1% (inactive).

With `O=C(CC(O)(C(F)(F)F)C(F)(F)F)Nc1ccc(Cl)c(Cl)c1`, the viability is 3.08% (active).

Regarding `O=C1CCCc2c1[nH]c1ccc(Br)cc21`, the viability is 16.3% (active).

In the case of `Cc1ccc2oc(=O)c3cnn(CC(=O)N(Cc4ccco4)C4CCCCC4)c3c2c1`, the viability is 84% (inactive).

In the case of `CCN(CC)CCn1c2ccc(Cl)cc2c2nc(C)sc21`, the viability was 87.5% (inactive).

Consider `COc1cc(C(=O)OC(C)C(=O)NCC2CCCCC2)cc(NC(=O)c2ccco2)c1OC` (centres undefined), for which the viability was 100% (inactive).

`CCCCCN1CC(O)=C(c2nc(-c3ccc(Cl)cc3)cs2)C1=N`: the viability was 102% (inactive).

As to `O=S(=O)(NCC1OCCc2ccccc21)c1ccccc1` (centres undefined), the viability was 104% (inactive).

With `CCc1c(O)nc(SCC(=O)Nc2ccccc2)n(C(C)CC)c1=O` (centres undefined), the viability was 96.5% (inactive).

As to `CCOc1ccc(Nc2oc(Cc3ccccc3)nc2C#N)cc1`, the viability is 104% (inactive).

Consider `COC(=O)C(C(=O)Nc1cccc(C)n1)C1CCCCCC1` (centres undefined), for which the viability was 88.7% (inactive).

In the case of `CCn1c(/C=C/c2ccc([N+](=O)[O-])o2)nc2ccccc2c1=O`, the viability was 4.01% (active).

With `O=C(O)CSc1nccn1-c1cccc(Cl)c1`, the viability was 105% (inactive).

For the compound `COc1ccc(-c2cc(C)nc3nc(N)nn23)cc1`, the viability was 86.4% (inactive).

As for `CCCN(Cc1cc2cccc(C)c2[nH]c1=O)S(C)(=O)=O`, the viability was 95.8% (inactive).

As to `Clc1ccc(COn2c(-c3ccc(Cl)cc3Cl)nc3ncccc32)cc1`, the viability is 86% (inactive).

For `CCCCCCNC(=O)CSc1nccn1Cc1ccccc1`, the viability is 80.6% (inactive).

`CCNS(=O)(=O)c1ccc(NC(=O)Nc2cccc(OC)c2)cc1`: the viability is 72.2% (inactive).

Take `CCN1CCc2c(C#N)c(NCc3ccccc3)nc(NCCO)c2C1`: the viability was 79.7% (inactive).

`CC(C)c1cc(C(=O)O)n[nH]1`: the viability was 90.3% (inactive).

Regarding `CC1(C)NC(=O)N(CCCCSc2ccc(Cl)cc2)C1=O`, the viability is 97.1% (inactive).

As to `COc1ccc(-c2cc(C(F)(F)F)nc(S(C)(=O)=O)n2)cc1OC`, the viability was 13.2% (active).

Take `CCC(=O)NC(Nc1nc2ccc(C)cc2s1)(C(=O)OC)C(F)(F)F` (centres undefined): the viability is 101% (inactive).

Turning to `CC(=O)Oc1ccc(C(C)=O)c2c1OCCO2`, the viability was 82.4% (inactive).

Consider `COc1ccc(-c2nnc(SCC(=O)c3ccco3)n2-c2ccccc2)cc1`, for which the viability was 92.6% (inactive).

Turning to `N#CCSc1nc2ccc(N3CCOCC3)cc2c(=O)n1CCc1ccccc1`, the viability is 90.5% (inactive).

In the case of `Cc1nc(-c2ccc(NC(=O)c3cccs3)cc2)cs1`, the viability was 89.5% (inactive).

`CCOC(=O)c1cnc(SCC(=O)Nc2cccc(OC)c2)nc1N`: the viability is 93.3% (inactive).

In the case of `CCOC(=O)c1cc2c(ccn2C)n1CC(=O)N1CCC(C)CC1`, the viability was 93.4% (inactive).

For the compound `Cc1sc2nc(SCC(N)=O)n(C)c(=O)c2c1C`, the viability is 98.6% (inactive).

For `COc1nc(NC2CCCCC2)nc(N2CCCCCC2)n1`, the viability is 77.8% (inactive).

As for `CC1=C/C(=N\OS(=O)(=O)c2ccccc2)C=CC1=O`, the viability was 1.29% (active).

For `N/C(=N\OC(=O)Nc1ccc(Cl)c(Cl)c1)c1ncc(C(F)(F)F)cc1Cl`, the viability was 60.3% (inactive).

For the compound `CC(C)(C)n1nnnc1C(c1ccc(F)cc1)N1CCN(Cc2ccc3c(c2)OCO3)CC1` (centres undefined), the viability is 89% (inactive).

As for `Cc1nc2c(-c3ccccc3)c(C)[nH]n2c(=O)c1Cl`, the viability is 12% (active).

`O=C1CCCCC(=O)c2ccccc2N1`: the viability was 98.7% (inactive).

Consider `O=C(CO/N=C/c1ccccc1O)NNC(=O)c1ccccc1Cl`, for which the viability is 97.1% (inactive).

For the compound `OC(CN=c1sc2ccccc2n1CC(O)COc1ccccc1)COc1ccccc1` (centres undefined), the viability was 28.9% (active).

With `COc1ccccc1/C=C/C1=NC(=C\N(C)C)/C(=O)O1`, the viability was 90.8% (inactive).

For `COC(=O)c1c(C)c(C)nc(N)c1C#N`, the viability is 104% (inactive).

On to `Cc1ccc(NC(=O)CCN2CCc3ccccc3C2)cc1`, for which the viability was 103% (inactive).

As to `O=[n+]1c2c(n([O-])c3cc(Br)ccc31)CCC2`, the viability was 94.2% (inactive).

With `COC(=O)c1ccccc1NC(=O)Cc1ccccc1OC`, the viability was 91.1% (inactive).

Turning to `Cc1cc(=O)oc2cc(OCC3CC(c4ccccc4Cl)=NO3)ccc12` (centres undefined), the viability was 44.4% (inactive).

With `OC(CNCC1CCCO1)Cn1c2ccc(Br)cc2c2cc(Br)ccc21` (centres undefined), the viability is 3.17% (active).

On to `CC(C)Cc1nc(N2CCOCC2)c(C#N)c2c1CCC2`, for which the viability was 103% (inactive).

On to `N=c1c2c(-c3ccccc3)c(-c3ccccc3)n(Cc3ccccc3)c2ncn1CCCO`, for which the viability is 1.91% (active).

As for `COC(=O)c1sc(=S)n(-c2ccc(Cl)cc2)c1C`, the viability was 90% (inactive).

For `COc1ccc([N+](=O)[O-])cc1C1NN=C(c2cccc3ccccc23)S1` (centres undefined), the viability is 81.9% (inactive).

As for `O=c1c2ccccc2nc(N/N=C/c2ccccc2)n1O`, the viability is 101% (inactive).

With `O=C(COc1cc(Cl)c(Cl)cc1Cl)NC(=O)NC1CCCC1`, the viability was 88.8% (inactive).

Turning to `Cc1cccc(C)c1N1CCN(S(=O)(=O)N2CCOCC2)CC1`, the viability was 108% (inactive).

As to `C=CCn1c(N)cc(=O)nc1SCC(=O)Nc1cccc2ccccc12`, the viability is 103% (inactive).

`Oc1c(CN2CCN(c3ccc(F)cc3)CC2)cc(Cl)c2cccnc12`: the viability was 5.81% (active).

Turning to `C=C(C)COc1ccc(-c2n[nH]c(C)c2-c2ccccc2OC)c(O)c1`, the viability was 23.9% (active).

For `C=C(C)CSc1nnc(-c2ccc(C)cc2)n1N`, the viability was 93.8% (inactive).

Regarding `CCC(=O)Nc1sc(C(=O)N2CCCCC2)c(C)c1C#N`, the viability was 98.7% (inactive).

In the case of `Cc1ccc(CNC(=O)CCNS(=O)(=O)c2cccc3nonc23)cc1`, the viability is 95.1% (inactive).

For `Cc1nc2cc(-c3ccc(F)cc3)nn2c(N2CCOCC2)c1C`, the viability was 98.8% (inactive).

Turning to `Fc1ccc(-n2c(Cc3ccccc3)nnc2SCc2nc(-c3ccc(Cl)cc3)no2)cc1`, the viability is 76.6% (inactive).

As for `Cc1ccc(NC(=S)NC(NC(=O)Cc2cccc3ccccc23)C(Cl)(Cl)Cl)cc1` (centres undefined), the viability is 4.6% (active).

For `COc1ccccc1N1CCN(C(=O)CN(Cc2ccc(Cl)cc2)S(C)(=O)=O)CC1`, the viability is 109% (inactive).

Consider `COc1ccc(Nc2oc(-c3ccccc3Cl)nc2C#N)cc1`, for which the viability is 29.9% (active).

For `CC1CCC(N2CC(=O)N(Cc3ccc4c(c3)OCO4)C(c3ccc(F)cc3)C2=O)CC1` (centres undefined), the viability is 104% (inactive).

Turning to `O=C(CCN1C(=O)c2ccccc2C1=O)NCCN1CCOCC1`, the viability is 93.8% (inactive).

Consider `O=C(Nc1cccc(NC(=O)c2ccco2)c1)c1cnccn1`, for which the viability is 83.6% (inactive).

Regarding `CCOC(=O)c1nnn(-c2nonc2-n2cccc2)c1CN1CCOCC1`, the viability was 100% (inactive).

`COc1ccc(N2CCN(Cc3ccc(Br)s3)CC2)cc1`: the viability is 108% (inactive).

For `COc1ccccc1C(=O)N1CC2(C)CC1CC(C)(C)C2` (centres undefined), the viability was 94% (inactive).
